About 4,300 (3.1%) of roughly 140,000 compounds were called active. Another 21% or so got no clear call; they are omitted. The full list was thinned out, with actives kept by preference. A number with no mark means an inactive call.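 The calls were made as follows: active = readout at or below -70, meaning at least 70% loss of cells showing the perinucleolar compartment, a nuclear body marking cancer cells; inconclusive = readout between -30 and a set limit; inactive = the rest.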

A short description of this assay: High Content Assay for Compounds that inhibit the Assembly of the Perinucleolar Compartment.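 Also: plate controls were DMSO wells for no effect and camptothecin positive control wells for full effect.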 Particulars: PC3M PTB-GFP, PNC prevalence imaging, 16 h; at 10 µM; hits give low values. Summed up: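 Compounds are pinned in duplicate onto adhered PC3M cells stably expressing GFP-tagged PTB and incubated 16 h at 37 C. Cells are then fixed, nuclei stained with Hoechst, and PNC-positive cells counted.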
As to `O=C(CN1CCN(c2ccc(F)cc2)CC1)Nc1cccc(C(F)(F)F)c1`, the activity change (PNC), negative = inhibition is -19.9%.

For `Cc1occc1C(=O)NNC(=S)NCC(C)C`, the activity change (PNC), negative = inhibition was -25.7%. The value for `O=C(CN1CCN(CC(=O)Nc2ccc3c(c2)OCO3)CC1)Nc1ccc(F)cc1` was -20.9%; that for `Cc1ccc2c(c1)C1CN(C)CCC1N2C(=O)c1ccccc1NS(=O)(=O)c1ccc(F)cc1C` (centres undefined) was -99.6% (active). With `CCN(CC)CCn1c(/N=C/c2cc(Br)ccc2O)nc2ccccc21` the figure was 21.6%; with `COc1cc(C(=S)N2CCOCC2)cc(OC)c1OC(=O)c1cc([N+](=O)[O-])cc([N+](=O)[O-])c1`, 19.6%; with `COc1ccc(C(=O)CN(C(=O)c2ccc(Cl)cc2)N2C(=O)c3ccccc3C2=O)cc1`, -9.88%.

As for `c1n[nH]c(NCc2ccc3c(c2)OCO3)n1`, the activity change (PNC), negative = inhibition was -81.5% (active). The value for `Cn1c(=O)c(Sc2ccc(Cl)cc2)c(O)c2ccccc21` was -25.4%; that for `COC1=CCC2([N+](=O)[O-])CN(CC(=O)O)CC1([N+](=O)[O-])C2` (centres undefined) was 6.59%; that for `O=C(N/N=C/c1cc([N+](=O)[O-])ccc1O)/C(=C\c1cccs1)NC(=O)c1ccccc1` was 25.3%. With `COc1ccc(/C(N)=N/OC(=O)CCCc2ccccc2)cc1` the figure was -16.1%. With `Cc1[nH]c2ccccc2c1/C=N\NC(=O)Cn1nnc(-c2ccccc2)n1` the figure was 40.3%. For `CN(c1ccccc1)c1nc(N)c([N+](=O)[O-])c(NCc2ccco2)n1`, the activity change (PNC), negative = inhibition was 22%.

Take `COC(=O)[C@@H]1CC[C@H](C)[C@@H](c2ccc(C)cc2)N1C(=O)c1ccc(/C=N/O[C@H](C)c2cn([C@@H]3COC[C@H]3O)nn2)cc1`: the activity change (PNC), negative = inhibition was 39.9%. For `Cc1cc(C(=O)COc2ccccc2[N+](=O)[O-])c(C)n1-c1cccc(S(=O)(=O)N2CCOCC2)c1`, the activity change (PNC), negative = inhibition was 101%.

For the molecule `O=C(NC1CCN(Cc2ccccc2)CC1)c1c(F)cccc1F`, the activity change (PNC), negative = inhibition was -1.56%. Turning to `Cc1ccc(-c2csc(NNC(=O)c3ccccc3)n2)cc1`, the activity change (PNC), negative = inhibition is -13.8%. With `COc1ccc(CCC(=O)OCC(=O)Nc2ccc(C)c(S(=O)(=O)N(C)C)c2)cc1` the figure was 34.8%; with `Cc1ccccc1N1CCN(CCCOc2ccc3c(C)cc(=O)oc3c2)CC1`, -23.3%. In the case of `CCNc1ccc(C(=O)OCC(=O)N2c3ccccc3NC(=O)C2(C)C)cc1[N+](=O)[O-]`, the activity change (PNC), negative = inhibition was -112% (active). As to `C/C=C/c1ccc(OCCOc2ccc(C=O)cc2OC)c(OC)c1`, the activity change (PNC), negative = inhibition was -108% (active). With `O=[N+]([O-])c1ccccc1SNc1ccccn1` the figure was -0.121%. `COc1ccc(C(=O)Nc2ccc(CN3CCOCC3)cc2)cc1`: the activity change (PNC), negative = inhibition was -12.7%. On to `Cc1cc2oc(C(=O)Nc3c(C)n(C)n(-c4ccccc4)c3=O)c(C)c2cc1Cl`, for which the activity change (PNC), negative = inhibition is 2.22%. On to `Cc1cc(C)nc(NC(=O)c2cccc([N+](=O)[O-])c2)c1`, for which the activity change (PNC), negative = inhibition was 69%. Take `C/C(=N\NC(=O)c1ccc(CSc2nc(C)cc(C)n2)cc1)C1CCCCC1`: the activity change (PNC), negative = inhibition is 28.4%. The value for `CCCCOc1ccc(C(=O)NCC(=O)OCC(=O)N2CCN(S(=O)(=O)c3ccc(C)cc3C)CC2)cc1` was 24.8%; that for `Cc1ccc(S(=O)(=O)NCC(=O)N2CCN(c3ccccn3)CC2)cc1` was -10%.

For the molecule `COc1ccc(-c2cc(C(=O)NC(Cc3c[nH]c4ccccc34)C(=O)O)c(C)o2)cc1OC` (centres undefined), the activity change (PNC), negative = inhibition is 41%. On to `Cc1ccccc1NC(=O)c1ccc(COc2ccc3c(C)cc(=O)oc3c2)cc1`, for which the activity change (PNC), negative = inhibition is 90.9%.

`Cc1cc(Cl)ccc1NC(=S)NCCCN1CCCC1=O`: the activity change (PNC), negative = inhibition was 13%. With `NC(=O)c1sc2nc3c(c(-c4ccccc4)c2c1N)CCC3` the figure was -100% (active); with `NS(=O)(=O)c1ccc(NS(=O)(=O)/C=C/c2ccccc2)cc1`, -5.65%; with `CCc1ccc(NC2Nc3cc(C)nn3S2)cc1` (centres undefined), 66.7%. Turning to `COc1ccc(-c2nc(SCC(=O)N3CCOCC3)n[nH]2)cc1`, the activity change (PNC), negative = inhibition was -17.8%. With `O=C(Nc1nnc(SCc2ccc(Cl)cc2Cl)s1)C1COc2ccccc2O1` (centres undefined) the figure was 43%; with `CCCCNc1nc2c(c(=O)n(C)c(=O)n2C)n1Cc1cccc(OC)c1`, -17.3%; with `Cc1cccc(NC(=O)C2CC(=O)OC23CCCC3)c1` (centres undefined), -100% (active). For `O=CN1CCN(C2CC(=O)N(c3ccc4c(c3)OCO4)C2=O)CC1` (centres undefined), the activity change (PNC), negative = inhibition was -6.31%.

For the molecule `O=C(c1ccccc1-c1ccccc1)N1CCOCC1`, the activity change (PNC), negative = inhibition was -12%.

Consider `CCC1C=C(c2ccccc2)C=CN=C1N(CC)CC` (centres undefined), for which the activity change (PNC), negative = inhibition is -9.28%. With `Cn1c2ccccc2c(=O)c2c(=O)n(Cc3ccco3)c(COc3ccccc3)nc21`, the activity change (PNC), negative = inhibition was -87% (active).

For `COc1ccc(N2CCN(C3CC(=O)N(c4ccc5c(c4)OCCO5)C3=O)CC2)cc1` (centres undefined), the activity change (PNC), negative = inhibition is -84.9% (active).

With `Cc1ccc(NC(=O)COC(=O)CCc2nc3ccccc3n2-c2ccccc2)c(C)c1`, the activity change (PNC), negative = inhibition is 55.5%.

As to `COc1cc2c(cc1/C=C1/NC(=O)N(c3ccccc3)C1=O)OCO2`, the activity change (PNC), negative = inhibition was -20.8%. With `Cn1cc([N+](=O)[O-])c(C(=O)Nc2cnn(Cc3ccc(F)cc3)c2)n1` the figure was -17%; with `O=C(N/N=C/c1ccc(Br)o1)c1cncc(Br)c1`, -10.5%; with `O=C(Nc1nc(-c2ccc3c(c2)OCO3)cs1)c1ccncc1`, -83.5% (active).

For `O=C(CC(=O)N/N=C\c1cccc(Cl)c1Cl)NCc1ccccc1`, the activity change (PNC), negative = inhibition was 44.3%. Regarding `CCOC(=O)c1nnn(-c2nonc2-n2cccc2)c1CN1CCC(C(=O)OCC)CC1`, the activity change (PNC), negative = inhibition is 10.9%. The value for `Cc1cc(C)nc(SC2CCCCC2NS(=O)(=O)c2ccc(Cl)cc2)n1` (centres undefined) was -107% (active); that for `CN(C)CCNC(=O)Cc1ccc([N+](=O)[O-])cc1` was 15.1%; that for `Cc1ccc(-n2[nH]c(C)c(/C=N/NC(=O)c3cccc([N+](=O)[O-])c3)c2=O)cc1C` was 3.84%. The value for `CSc1ccc(/C=C/C(=O)NC23CC4CC(CC(C4)C2)C3)cc1` was 11.8%; that for `O=C(NC1=NCCS1)[C@H](Cc1ccccc1)N1C(=O)c2ccccc2C1=O` was 5.11%; that for `Cc1ccc(OCC(=O)Nc2ccc(-c3nnc(-c4ccco4)o3)cc2)cc1` was 63.9%. The value for `COCCNC(=O)C(c1ccc(C)o1)N(Cc1ccccc1)C(=O)Cn1nnc2ccccc21` (centres undefined) was -83.4% (active); that for `CC(C)(C)c1ccc(NC(=O)COC(=O)CCc2nc3ccccc3c(=O)[nH]2)cc1` was -24.2%. As to `Cc1ccc(O)c(-c2cc(C(=O)NCc3ccccc3)[nH]n2)c1`, the activity change (PNC), negative = inhibition is -13.6%. The value for `CCOc1ccc(C(=O)Nc2cc(OC)ccc2OC)cc1` was -127% (active); that for `CCC(NC(=O)c1ccccc1NC(=O)c1ccccc1)C(=O)NNC(=O)CSc1nc2ccccc2o1` (centres undefined) was -4.05%. With `O=C(CNC(=O)Cc1ccccc1)NCC(=O)OCC(=O)c1ccccc1Cl` the figure was 90.5%; with `CC(C)c1nccn1S(=O)(=O)c1cc([N+](=O)[O-])ccc1Cl`, 2.64%. The value for `COc1cc(OC)cc(C(=O)Nc2ccc(S(=O)(=O)Nc3cc(C)on3)cc2)c1` was -25.6%; that for `Cn1c(=O)cc(OCCCC(=O)N2CCN(Cc3ccc4c(c3)OCO4)CC2)c2ccccc21` was 19.5%. For `Cc1c(C(=O)N2CCOCC2)[nH]c2ccc(OCc3ccccc3)cc12`, the activity change (PNC), negative = inhibition was -12.2%.

For `O=C(NC(=S)N1CCN(Cc2ccccc2)CC1)c1ccccc1`, the activity change (PNC), negative = inhibition is -17%. For the molecule `O=S(=O)(NCCSc1ccccn1)c1ccc(Cl)cc1`, the activity change (PNC), negative = inhibition was 47.1%.

Take `COc1ccc(Cl)cc1NC(=O)CNc1ccccc1F`: the activity change (PNC), negative = inhibition was -22.5%. The value for `CCNC(=O)NC(=O)C(C)OC(=O)C1CCN(S(=O)(=O)c2ccccc2F)CC1` (centres undefined) was -28.8%. Consider `Cc1ccccc1-c1nnn(CC(=O)c2ccc(S(=O)(=O)N3CCCC3)cc2)n1`, for which the activity change (PNC), negative = inhibition is -100% (active). With `N#CC1=C(N)N(c2ccccc2)C2=C(C(=O)CCC2)C1c1ccccc1` (centres undefined) the figure was 5.97%; with `CC(=O)c1c(Nc2ccccc2)sc(C(=O)c2ccccc2)c1C`, 73.7%. With `Cc1ccc(OCC(=O)N/N=C\c2ccco2)c(C)c1` the figure was 54.4%; with `CCn1c(SCC(=O)Nc2ccccc2F)nc2c(c1=O)SC(C)C2` (centres undefined), -100% (active).

For the molecule `O=C(/C=C/c1c(Cl)cccc1Cl)NCc1ccccc1`, the activity change (PNC), negative = inhibition was -1.54%.

As to `COc1cc(OC)cc(C(=O)NCCSCc2ccco2)c1`, the activity change (PNC), negative = inhibition is -94.6% (active).

`COc1ccc(S(=O)(=O)N2CCCCC2)cc1Br`: the activity change (PNC), negative = inhibition was -11%.

Regarding `NC1=NC(=O)C(Cc2cccc(Cl)c2)S1` (centres undefined), the activity change (PNC), negative = inhibition is 22.5%.

Take `CCCCOc1ccc(C(=O)NN2CCN(C)CC2)cc1`: the activity change (PNC), negative = inhibition is 15.4%. With `COc1ccccc1NC1=NC(c2ccc(Cl)cc2)N=C(N)N1` (centres undefined) the figure was -92.7% (active); with `CCC(CC)NC(=O)/C=C/c1cccc([N+](=O)[O-])c1`, -18.8%. For `Cc1cc(C)n(-c2nc(SCC(=O)N3CCCC3)c3c4c(sc3n2)CCCC4)n1`, the activity change (PNC), negative = inhibition was 26%.

`CCOc1ccc2nc(NC(=O)c3cc([N+](=O)[O-])ccc3N3CCOCC3)sc2c1`: the activity change (PNC), negative = inhibition is -84.5% (active). Take `CCCOc1ccc(Cn2ccnc2)cc1[N+](=O)[O-]`: the activity change (PNC), negative = inhibition is -21.9%. Turning to `COc1ccc(NC(=O)Nc2ccc3nc(C)c(C)nc3c2)cc1`, the activity change (PNC), negative = inhibition was 5.41%. `COc1ccc(-n2c(C)cc(C(=O)COC(=O)c3cc(OC)c(OC)cc3NC(=O)c3cccs3)c2C)cc1`: the activity change (PNC), negative = inhibition is 173%. `COc1cc(/C=N/O)ccc1OCc1ccc([N+](=O)[O-])cc1`: the activity change (PNC), negative = inhibition was 15.8%.

As for `CC1CN(S(=O)(=O)c2ccccc2)C(C)CN1S(=O)(=O)c1ccccc1` (centres undefined), the activity change (PNC), negative = inhibition is -100% (active). The value for `CC1Cc2ccccc2N1C(=O)CSc1nc2ccccc2o1` (centres undefined) was 31.3%.

`Cc1ccccc1CN(c1ccc(C(=O)NCC2CCCO2)cc1)S(C)(=O)=O` (centres undefined): the activity change (PNC), negative = inhibition was -1.65%. On to `CC1Cc2nc(SCC(=O)Nc3ccccc3F)n(C)c(=O)c2S1` (centres undefined), for which the activity change (PNC), negative = inhibition was -100% (active). With `COc1ccc(C)cc1S(=O)(=O)N(CC(=O)Nc1cccc([N+](=O)[O-])c1)c1ccc(C)cc1` the figure was -81.9% (active). `CCOc1ccc(S(=O)(=O)N(CC(=O)NCC(F)(F)F)Cc2ccco2)cc1`: the activity change (PNC), negative = inhibition was 52.1%.

Consider `COc1ccc(-n2nc3c(c2NC(=O)Cc2cccc(C)c2)CS(=O)C3)cc1` (centres undefined), for which the activity change (PNC), negative = inhibition is 1.65%.

Regarding `COc1cccc(N2C(=O)CC(N3CCN(S(=O)(=O)c4ccccc4)CC3)C2=O)c1` (centres undefined), the activity change (PNC), negative = inhibition was -19.9%. On to `COc1ccc(/C(C)=N/NC(=O)CCC(=O)Nc2ccc(Cl)cc2Cl)c(OC)c1`, for which the activity change (PNC), negative = inhibition was -10.3%. The value for `COc1cc(NS(=O)(=O)c2ccc(N/C=C(\C=O)c3nc4cc(Cl)ccc4o3)cc2)nc(OC)n1` was -105% (active).

(Values after PubChem BioAssay AID2417 (National Center for Advancing Translational Sciences (NCATS), 2010).)
